# Compound activity: PubChem BioAssay, National Center for Advancing Translational Sciences (NCATS)
# This is a sample that favours compounds with a hit; in the whole collection about 2.1% have one here.
# aSyn yeast inh = qHTS of alpha-syn Inhibitors; Yeast expressing alpha-synuclein, growth rescue, BacTiter-Glo, 24 h; Potency, µM (titrated, usually from 46.1 µM), for the others: at the top dose growth rescue (activation), actives largely listed as activators; 370,000 compounds, 0.14% hits; also: % of control where 0% means no effect; nearly all actives have a fitted effect of over 65% in size
#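 Screening used galactose-induced yeast with toxic alpha-synuclein levels, exposed to compound for 24 hr at 30 deg C. Cell growth, read with BacTiter-Glo luminescence, gave the measured signal.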
# Abeta yeast res = qHTS for compounds that reverse cellular toxicity of Amyloid beta (A-beta) peptide in yeast: Primary Screen | yeast expressing A-beta42, growth rescue, OD600, 48 h; response scale: 0% DMSO, 100% iron-clioquinol control | AID 1347071, 2019 | 410,000 compounds, 0.063% hits | Potency, µM (doses to about 46.1 µM), hits mostly activators; also: nearly all actives have a fitted effect of over 55% in size
#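 Yeast growth medium received pinned compounds, then yeast cells expressing toxic A-beta were added; plates incubated at 30 C for 48 hr. Growth read as absorbance at 600 nm, normalized to DMSO and equimolar FeCl3 plus clioquinol controls.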
# FUS suppressor = qHTS for Suppressors of FUS Proteinopathy: Primary screen using FUS-linked yeast assay | AID 1347120, 2019 | Potency, µM (doses to about 76.6 µM), actives largely listed as activators | S. cerevisiae FUS-expressing, growth rescue, OD600, 24 h | 390,000 compounds, 0.24% hits;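 also: plate controls were DMSO vehicle for no effect and reference control for full effect; nearly all actives have a fitted effect of over 55% in size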
#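 Toxicity suppression screen in FUS-yeast. Cells induced with 2% galactose, starting OD 0.005, treated 24hr at 30C with compounds at multiple final concentrations; growth by OD600.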
# TDP-43 yeast inh = qHTS of TDP-43 Inhibitors | TDP-43 expressing yeast growth rescue, BacTiter-Glo, 24 h | Potency, µM (titrated, usually from 46.1 µM), for inactives: at the highest dose growth rescue (activation), usual class: activators | 410,000 compounds, 1.8% hits; also: % of control where 0% means no effect; nearly all actives have a fitted effect of over 50% in size
#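 Galactose-induced TDP-43 yeast, OD600=0.02, compound pinned; 24 hr, 30 deg C; BacTiter-Glo luminescence for growth. Inhibitors of TDP-43 toxicity read as activators.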
# Numbers without * were called inactive; i = inactive; ? = inconclusive; . = no result shown. Calls follow the shape of the dose curve; as a rule, active = well fitted curve in the direction sought with a large enough effect; inconclusive = small, poorly fitted or top-dose-only effect, or another doubt; inactive = no such curve, though single readings can be large; an effect the other way counts as inactive or inconclusive. Potency is read from the fitted curve at half-maximal effect.
SMILES,aSyn yeast inh,Abeta yeast res,FUS suppressor,TDP-43 yeast inh
COc1ccc(N2CCC(CNC(=S)Nc3ccc(C)cc3C)C2)cc1 (configuration not stated),-20%,22µM*,?,?
CCOC(=O)c1c(NC(=O)Nc2ccc(C)cc2)sc2c1CCN(C)C2,?,i,i,16%
CCn1c(=N)c(C(=O)NCc2ccccc2)cc2c(=O)n3cccc(C)c3nc21,.,i,i,12%
COc1cccc(C(=O)Nc2cccc(NC(=O)c3ccc(Cl)cc3Cl)c2)c1,.,i,i,11µM*
CC(=O)N1CC(c2ccccc2)C(c2ccc(Cl)cc2)=N1 (configuration not stated),11%,i,.,11µM*
O=C(NCCc1csc(-c2ccc(C(F)(F)F)cc2)n1)c1cccs1,-14%,i,?,22µM*
COc1cc(Nc2nc(SCc3cccc(Cl)c3)nc3ccccc23)cc(OC)c1,.,i,i,18µM*
Clc1cc(Sc2ccc(Br)cc2)nnc1-c1ccccc1,-13%,i,i,5µM*
Cc1nc(NC(=S)Nc2ccccc2)sc1C,-1%,11µM*,i,?
CCn1c(C(=O)N2CCC(C(=O)N3CCN(c4ccccn4)CC3)CC2)cc2sccc21,4%,i,i,4%
Cc1ccc(-c2cc(C(F)F)nc(S(C)(=O)=O)n2)cc1,-11%,i,i,11µM*
Cc1cccc(CNC(=O)C2CCN(S(=O)(=O)c3ccc4c(c3)CCCN4C(=O)C3CCC3)CC2)c1,.,i,28µM*,3%
CN=c1scc(C)n1/N=C/c1cc(Br)c(O)c(OC)c1,-2%,i,i,11µM*
COc1cccc(C(NC(C)=O)c2nc(/C=C/c3ccccc3)cs2)c1 (configuration not stated),12%,i,?,?
CCOC(=O)c1cc(S(=O)(=O)NCc2ccc3c(c2)OCO3)cn1C,18%,i,i,20%
COC(=O)CN(c1ccc(Cl)cc1C)S(C)(=O)=O,2%,i,i,-13%
CC(=O)N1N=C(c2cccs2)CC1c1ccc(Br)cc1 (configuration not stated),3%,i,i,25µM*
CCn1c(C(=O)N2CCC(C(=O)N3CCN(c4ccc(OC)cc4)CC3)CC2)cc2sccc21,.,i,i,22µM*
COc1cccc(CNc2nc3cc(-c4ccc(C)cc4)sc3c(=O)n2C)c1OC,?,i,i,25µM*
O=C1C(=C(c2ccccc2)N2CCOCC2)Cc2ccccc21,12%,i,i,13µM*
COc1ccc(-c2cc(C(=O)NCCN3CCOCC3)c3ccccc3n2)c(OC)c1,3%,i,?,-17%
FC(F)(F)c1nnc2c(Sc3ccccn3)nc3ccccc3n12,-2%,i,i,16µM*
CN(c1ncnc2onc(-c3cccc(Cl)c3)c12)C1CCCCC1,.,i,i,22µM*
Cc1cc(OCc2cc(C(=O)N(C)Cc3ccccn3)no2)cc(C)c1Cl,5%,?,?,?
COc1ccc([C@@H]2[C@@H]3C(=O)N(C(C)(C)C)C(=O)[C@@H]3[C@]3(Cc4ccccc4)C(=O)N(c4cccc(Cl)c4)C(=O)N23)cc1,3%,i,28µM*,24%
SMILES,aSyn yeast inh,Abeta yeast res,FUS suppressor,TDP-43 yeast inh
COc1ccc(NC(=S)NCc2ccc(F)cc2)c(OC)c1,5%,i,i,0%
O=C1c2ccccc2C(=O)N1CN(C(=O)COc1ccc(Cl)cc1Cl)c1cccc(F)c1,3%,i,i,4%
CCOC(=O)N1CCN(C(=O)C[C@H]2C[C@@]3(C(=O)OC)C(=C[C@H](COCc4ccccc4)O[C@@H]3C)N(Cc3cccc4ccccc34)C2=O)CC1,.,.,22µM*,.
CCc1nc(SCc2ccc(Cl)cc2)n[nH]1,3%,i,i,13µM*
Cc1ccccc1-n1c(Cn2c(=O)sc3ccccc32)nnc1SCC(=O)N1CCOCC1,-3%,i,?,-1%
Cc1ccc(C(=O)O/N=C(\N)c2ccc(Br)cc2)cc1C,-12%,i,i,?
Cc1nc(N)nc(N)c1-c1ccc(Cl)c(Cl)c1,3%,i,.,-3%
Fc1c(F)c(F)c(CSc2nc3ccccc3[nH]2)c(F)c1F,-11%,i,i,11µM*
